Shown are actives, neighbours in structure and some others; about 1.3% of the full set was active somewhere.
RN4220 kill: S. aureus RN4220 growth inhibition; OD600, 16 h; 330,000 tested, 0.33% active; inhibition, % (test concentration not listed); in the data active = inhibition above about 85%;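 also: plate controls were untreated cells for no effect and reference antibiotic for full effect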
ugtP null kill: compounds lethal to S. aureus RN4220 ugtP deletion mutant. OD600 growth, 16 h. growth inhibition, % (concentration not given with the values). 330,000 tested, 0.54% active; in the data active = growth inhibition above about 68%;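 also: plate controls were untreated wells for no effect and antibiotic for full effect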
PfHsp40 yeast: compounds rescuing yeast from Plasmodium falciparum HSP40 toxicity; S. cerevisiae expressing PfHsp40, growth rescue, ATP luminescence; growth rescue, % at 12.5 µM; 340,000 tested, 0.68% active; in the data active = growth rescue above about 28%, passing the limit was not always enough;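 also: yeast W303a lacking pdr1 and pdr3 grown in galactose medium; growth measured after three days at 30 °C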
Mtb hypoxia inh: Mtb hypoxia fluorescent reporter inhibition. fluorescence inhibition, % (no concentration beside the values). AID 1159583. M. tuberculosis hypoxia-regulated fluorescent reporter, fluorescence. 300,000 tested, 0.1% active; in the data active = fluorescence inhibition mostly above about 23%, no sharp cut-off; inactive = mostly below about 17%
TcdB inh: blocks C. difficile toxin B glycohydrolase activity; TcdB glycohydrolase enzymatic assay, plate reader; 350,000 tested, 0.24% active; P18177; AID 652162; inhibition, % at 9.99 µM; in the data active = inhibition above about 10%
MazF activator: increases E. coli MazEF RNase cleavage of RNA | activation, % at 20 µM | AID 504720 | FAM/BHQ RNA-DNA oligo cleavage fluorescence, 5 h | P0AE70 | 350,000 tested, 0.32% active; in the data active = activation above about 50%
Target sequence (P0AE70 whole entry, looked up): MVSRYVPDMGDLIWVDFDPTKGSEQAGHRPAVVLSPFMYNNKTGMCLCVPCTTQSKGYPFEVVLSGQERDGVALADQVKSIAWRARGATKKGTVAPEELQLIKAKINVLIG
Numbers without * were called inactive.

Results for COCC(=O)N(C)C[C@@H]1Oc2ncc(-c3ccc(C)cc3)cc2C(=O)N([C@H](C)CO)C[C@@H]1C ?
TcdB inh: 0

What do the screens show for `COC(=O)c1sc(SC)c(S(=O)(=O)C(C)C)c1NN=C(C#N)S(=O)(=O)c1ccccn1`?
RN4220 kill: 3; ugtP null kill: 6; Mtb hypoxia inh: 20

How did COc1ccc(C(=O)NC(=S)Nc2ccc(CN3CCOCC3)cc2)cc1Cl do in these assays?
RN4220 kill: 8; ugtP null kill: 86*; PfHsp40 yeast: -2; Mtb hypoxia inh: 14; TcdB inh: 1; MazF activator: 3

What do the screens show for `C=CCn1c2ccccc2c(=O)c2cc(C#Cc3ccccn3)ccc21`?
PfHsp40 yeast: 29*; TcdB inh: 2; MazF activator: -6

Results for COc1ccc(NC(=O)CN(C)S(=O)(=O)c2ccc(Cl)cc2)c([N+](=O)[O-])c1 ?
RN4220 kill: 5; ugtP null kill: -1; PfHsp40 yeast: -1; Mtb hypoxia inh: 2; TcdB inh: -1; MazF activator: 14

Results for CCCCc1c(C)c(C#N)c2nc3ccccc3n2c1NCCN(C)C ?
RN4220 kill: 3; ugtP null kill: -5; PfHsp40 yeast: -1; Mtb hypoxia inh: -6; TcdB inh: 0; MazF activator: 4

How did Cc1nc(-c2cccc(NC(=O)COc3ccc(Cl)cc3)c2)cs1 do in these assays?
RN4220 kill: 24; ugtP null kill: 2; PfHsp40 yeast: 56*; Mtb hypoxia inh: 6; TcdB inh: 1; MazF activator: -5

What do the screens show for `Cc1nc2ccc(Br)cn2c1C(=O)NN=Cc1ccccc1Cl`?
RN4220 kill: 8; ugtP null kill: 3; Mtb hypoxia inh: 3

What do the screens show for `O=C(C[n+]1cc(-c2ccc(Cl)c(Cl)c2)n2c1CCC2)N1c2ccccc2Sc2ccccc21`?
RN4220 kill: 100*; ugtP null kill: 101*; PfHsp40 yeast: 0; Mtb hypoxia inh: 5; MazF activator: 16

What do the screens show for `CCOC(=S)SCC(=O)Nc1nc(-c2ccccc2)cs1`?
RN4220 kill: -5; ugtP null kill: 38; PfHsp40 yeast: -2; Mtb hypoxia inh: 2; MazF activator: 5

How did CC(=O)N(c1ccccc1)c1nc2ccccc2s1 do in these assays?
RN4220 kill: 5; ugtP null kill: 12; PfHsp40 yeast: -1; Mtb hypoxia inh: 18; TcdB inh: 2; MazF activator: 1

How did O=C(COC(=O)c1ccc([N+](=O)[O-])o1)Nc1ccc2c(c1)OCO2 do in these assays?
RN4220 kill: 6; ugtP null kill: 5; PfHsp40 yeast: 67*; Mtb hypoxia inh: 10; TcdB inh: 1; MazF activator: 8

Results for Cc1oc(C=NNC(=O)CN(c2ccccc2Br)S(C)(=O)=O)cc1Br ?
RN4220 kill: 2; ugtP null kill: 5; Mtb hypoxia inh: 12

What do the screens show for `COc1ccc(CNc2ncnc3sccc23)cc1`?
RN4220 kill: 4; ugtP null kill: -9; PfHsp40 yeast: 865*; Mtb hypoxia inh: 1; TcdB inh: 1; MazF activator: 6

What do the screens show for `CO[C@H]1CN(C)C(=O)c2cc(NC(=O)C3CCC3)ccc2OC[C@@H](C)N(Cc2ccc(F)cc2)C[C@@H]1C`?
TcdB inh: -1

What do the screens show for `COC(=O)c1ccc(-c2c(-c3ccccc3)ncc3cc(F)ccc23)cc1`?
RN4220 kill: 2; ugtP null kill: -14; PfHsp40 yeast: 1; Mtb hypoxia inh: 16; TcdB inh: 0; MazF activator: -15

Results for CC[n+]1c(C=CN(C)c2ccccc2)oc2ccc(Cl)cc21 ?
RN4220 kill: 7; ugtP null kill: 12; Mtb hypoxia inh: -3

How did Cn1c(=O)[nH]c(=O)c2c1[nH]c(=S)n2Cc1ccc(Cl)cc1 do in these assays?
RN4220 kill: 3; ugtP null kill: 9; PfHsp40 yeast: 1; Mtb hypoxia inh: 3; TcdB inh: 14*; MazF activator: 1

Screening data (PubChem)
